Reference: PubChem BioAssay AID1159580 (chemical genetic matrix, 2015)
Values joined by “and” are separate entries in the source; they are usually repeats but may differ in a detail not shown here. Equal values may be shown once. The campaign covered roughly 5,500 compounds. About 2,000 (36%) were called active. Inconclusive results (about 18%) are left out. No stated cut-off is given here; in the data, active means normalized growth mostly below about 0.91 (no sharp cut-off); inconclusive means no clear call, values can overlap the other calls; inactive means mostly above about 0.92. Some of the results follow.

Assay: chemical genetic growth profiling, strain panel (AID 1159580);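 further: tested at 20 µM; growth read once vehicle control cultures reached saturation at 30 °C; 1 = growth at the plate median or of vehicle wells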
Details: S. cerevisiae deletion strains, growth OD

Measured: normalized growth

O=C1CCCC2C3CC(CN12)[C@@H]1CCCCN1C3 (stereo not given in full)
inactive: locus YAL013W, strain DEP1, stronger effect = lower value 1.02 | locus YAL021C, strain ccr4, stronger effect = lower value 0.988 | locus YAL026C, strain drs2, stronger effect = lower value 1.01 | locus YAL030W, strain snc1, stronger effect = lower value 0.995 | locus YBL061C, strain skt5, stronger effect = lower value 0.995 | locus YBR009C, strain hhf1, stronger effect = lower value 0.999 | locus YBR021W, strain FUR4, stronger effect = lower value 1.04 | locus YBR023C, strain chs3, stronger effect = lower value 1 | locus YBR171W, strain sec66, stronger effect = lower value 0.992 | locus YBR229C, strain ROT2, stronger effect = lower value 0.985 | locus YBR231C, strain swc5, stronger effect = lower value 0.996 | locus YBR279W, strain paf1, stronger effect = lower value 1 | locus YCL011C, strain gbp2, stronger effect = lower value 0.995 | locus YCL016C, strain dcc1, stronger effect = lower value 0.993 | locus YCL029C, strain bik1, stronger effect = lower value 0.982 | locus YCL061C, strain MRC1, stronger effect = lower value 0.998 | locus YCL069W, strain vba3, stronger effect = lower value 0.999 | locus YCR088W, strain abp1, stronger effect = lower value 0.987 | locus YDL005C, strain med2, stronger effect = lower value 0.991 | locus YDL035C, strain GPR1, stronger effect = lower value 1.02 | locus YDL040C, strain nat1, stronger effect = lower value 0.991 | locus YDL074C, strain BRE1, stronger effect = lower value 1 | locus YDL101C, strain DUN1, stronger effect = lower value 0.988 | locus YDL134C, strain PPH21, stronger effect = lower value 0.993 | locus YDL185W, strain tfp1, stronger effect = lower value 0.984 | locus YDL192W, strain arf1, stronger effect = lower value 0.987 | locus YDR001C, strain nth1, stronger effect = lower value 1 | locus YDR069C, strain doa4, stronger effect = lower value 1.01 | locus YDR101C, strain arx1, stronger effect = lower value 0.988 | locus YDR137W, strain rgp1, stronger effect = lower value 1.01 | locus YDR159W, strain sac3, stronger effect = lower value 0.987 | locus YDR162C, strain NBP2, stronger effect = lower value 1.01 | locus YDR195W, strain ref2 0.981 | locus YDR297W, strain sur2, stronger effect = lower value 0.993 | locus YDR318W, strain mcm21, stronger effect = lower value 1 | locus YDR334W, strain swr1, stronger effect = lower value 1.02 | locus YDR335W, strain msn5, stronger effect = lower value 0.998 | locus YDR388W, stronger effect = lower value 0.997 | locus YDR392W, strain spt3, stronger effect = lower value 0.927 | locus YDR502C, strain sam2, stronger effect = lower value 0.989 | locus YEL003W, strain gim4, stronger effect = lower value 1 | locus YEL037C, strain rad23, stronger effect = lower value 1.01 | locus YEL061C, strain CIN8 (second series), stronger effect = lower value 0.998 | locus YEL061C, strain CIN8, stronger effect = lower value 0.997 | locus YER015W, strain faa2, stronger effect = lower value 1.01 | locus YER016W, strain bim1, stronger effect = lower value 0.995 | locus YER110C, stronger effect = lower value 0.977 | locus YER111C, strain swi4, stronger effect = lower value 0.998 | locus YER155C, strain BEM2 (second series), stronger effect = lower value 1.02 | locus YER155C, strain BEM2, stronger effect = lower value 0.98 | locus YER167W, strain BCK2, stronger effect = lower value 1.01 | locus YFR010W, strain ubp6, stronger effect = lower value 1 | locus YGL078C, strain dbp3, stronger effect = lower value 0.995 | locus YGL086W, strain mad1, stronger effect = lower value 1 | locus YGL167C, strain pmr1, stronger effect = lower value 0.991 | locus YGL173C, strain kem1, stronger effect = lower value 0.979 | locus YGL227W, strain vid30, stronger effect = lower value 1 | locus YGL240W, strain doc1, stronger effect = lower value 1 | locus YGL248W, strain PDE1, stronger effect = lower value 0.995 | locus YGL253W, strain hxk2, stronger effect = lower value 1 | locus YGR078C, strain PAC10, stronger effect = lower value 1.01 | locus YGR135W, strain pre9, stronger effect = lower value 1 | locus YGR229C, strain SMI1, stronger effect = lower value 1.02 | locus YGR252W, strain gcn5, stronger effect = lower value 1 | locus YHR013C, strain ard1, stronger effect = lower value 0.984 | locus YHR027C, strain rpn1, stronger effect = lower value 0.988 | locus YHR030C, strain SLT2, stronger effect = lower value 0.993 and 0.983 | locus YHR079C, strain IRE1 (second series), stronger effect = lower value 1 | locus YHR079C, strain IRE1, stronger effect = lower value 1.01 | locus YHR094C, strain hxt1, stronger effect = lower value 0.982 | locus YHR129C, strain ARP1, stronger effect = lower value 0.983 | locus YHR142W, strain chs7, stronger effect = lower value 0.996 | locus YHR200W, strain rpn10, stronger effect = lower value 0.997 | locus YIL066C, strain RNR3, stronger effect = lower value 1 | locus YIL073C, strain SPO22, stronger effect = lower value 1.02 | locus YIL125W, strain kgd1, stronger effect = lower value 0.994 | locus YIR030C, strain dcg1, stronger effect = lower value 0.993 | locus YJL092W, strain hpr5, stronger effect = lower value 1 | locus YJL095W, strain BCK1 (second series), stronger effect = lower value 0.99 | locus YJL095W, strain BCK1, stronger effect = lower value 0.983 and 0.957 | locus YJL115W, strain asf1, stronger effect = lower value 0.989 | locus YJL129C, strain trk1, stronger effect = lower value 0.99 | locus YJL134W, strain LCB3, stronger effect = lower value 0.997 | locus YJL154C, strain vps35, stronger effect = lower value 0.993 | locus YJL164C, strain tpk1, stronger effect = lower value 1 | locus YJL166W, strain qcr8, stronger effect = lower value 0.989 | locus YJL168C, strain set2, stronger effect = lower value 1 | locus YJL187C, strain SWE1 (second series), stronger effect = lower value 0.987 | locus YJL187C, strain SWE1, stronger effect = lower value 0.996 | locus YJR043C, strain POL32, stronger effect = lower value 1.04 | locus YJR066W, strain TOR1, stronger effect = lower value 0.992 | locus YKL009W, strain mrt4, stronger effect = lower value 0.974 | locus YKL068W, stronger effect = lower value 0.99 | locus YKL085W, strain MDH1 (second series), stronger effect = lower value 1.01 | locus YKL085W, strain MDH1, stronger effect = lower value 1.01 | locus YKL160W, strain elf1, stronger effect = lower value 0.982 | locus YKR001C, strain vps1, stronger effect = lower value 1.01 | locus YKR026C, strain gcn3, stronger effect = lower value 0.99 | locus YKR091W, strain srl3, stronger effect = lower value 1 | locus YLL001W, strain dnm1, stronger effect = lower value 0.979 | locus YLL026W, stronger effect = lower value 0.989 | locus YLL041C, strain sdh2, stronger effect = lower value 1 | locus YLR027C, strain aat2, stronger effect = lower value 0.99 | locus YLR039C, strain RIC1, stronger effect = lower value 1.04 | locus YLR058C, strain SHM2, stronger effect = lower value 0.992 | locus YLR102C, strain apc9, stronger effect = lower value 0.992 | locus YLR113W, strain HOG1, stronger effect = lower value 0.977 | locus YLR221C, strain rsa3, stronger effect = lower value 0.981 | locus YLR258W, strain gsy2, stronger effect = lower value 0.999 | locus YLR262C, strain YPT6 (second series), stronger effect = lower value 0.986 | locus YLR262C, strain YPT6, stronger effect = lower value 1.04 | locus YLR268W, strain sec22, stronger effect = lower value 0.979 | locus YLR320W, strain mms22, stronger effect = lower value 0.979 | locus YLR330W, strain CHS5, stronger effect = lower value 1.01 | locus YLR342W, strain FKS1 (second series), stronger effect = lower value 1.01 | locus YLR342W, strain FKS1, stronger effect = lower value 1.01 | locus YLR357W, strain rsc2, stronger effect = lower value 0.979 | locus YLR370C, strain arc18, stronger effect = lower value 1 | locus YLR371W, strain rom2, stronger effect = lower value 0.984 | locus YLR384C, strain iki3, stronger effect = lower value 1.01 | locus YLR418C, strain cdc73, stronger effect = lower value 1.02 | locus YML016C, strain PPZ1, stronger effect = lower value 0.978 | locus YML032C, strain rad52, stronger effect = lower value 1 | locus YML120C, strain ndi1, stronger effect = lower value 0.996 | locus YML124C, strain tub3, stronger effect = lower value 0.991 | locus YMR058W, strain fet3, stronger effect = lower value 1.01 | locus YMR078C, strain ctf18, stronger effect = lower value 0.991 | locus YMR125W, strain sto1, stronger effect = lower value 0.975 | locus YMR129W, stronger effect = lower value 0.995 | locus YMR205C, strain PFK2, stronger effect = lower value 0.978 | locus YMR223W, strain ubp8, stronger effect = lower value 0.995 | locus YMR231W, strain pep5, stronger effect = lower value 0.999 | locus YMR307W, strain GAS1, stronger effect = lower value 1.06 | locus YNL067W, strain RPL9B, stronger effect = lower value 0.993 | locus YNL071W, strain lat1, stronger effect = lower value 0.997 | locus YNL153C, strain GIM3, stronger effect = lower value 0.993 | locus YNL183C, strain NPR1, stronger effect = lower value 0.967 | locus YNL209W, strain ssb2, stronger effect = lower value 1 | locus YNL233W, strain BNI4, stronger effect = lower value 0.998 | locus YNL248C, strain rpa49, stronger effect = lower value 0.993 | locus YNL250W, strain rad50, stronger effect = lower value 0.984 | locus YNL271C, strain bni1, stronger effect = lower value 0.991 | locus YNL298W, strain CLA4, stronger effect = lower value 1 | locus YNL307C, strain MCK1, stronger effect = lower value 0.985 | locus YNL322C, strain KRE1 (second series), stronger effect = lower value 0.979 | locus YNR049C, strain mso1, stronger effect = lower value 0.994 | locus YNR052C, strain pop2, stronger effect = lower value 0.993 | locus YOL006C, strain TOP1, stronger effect = lower value 0.968 | locus YOL012C, strain htz1 2.29 | locus YOL147C, strain pex11, stronger effect = lower value 0.992 | locus YOR001W, strain rrp6, stronger effect = lower value 1.03 | locus YOR061W, strain CKA2, stronger effect = lower value 0.988 | locus YOR069W, strain VPS5, stronger effect = lower value 0.982 | locus YOR070C, strain gyp1, stronger effect = lower value 1.02 | locus YOR080W, strain dia2, stronger effect = lower value 0.986 | locus YOR083W, strain WHI5, stronger effect = lower value 0.973 | locus YOR106W, strain vam3, stronger effect = lower value 1 | locus YOR136W, strain idh2, stronger effect = lower value 0.985 | locus YOR144C, strain elg1, stronger effect = lower value 0.998 | locus YOR184W, strain ser1, stronger effect = lower value 0.991 | locus YOR231W, strain MKK1, stronger effect = lower value 1.01 | locus YOR265W, strain rbl2, stronger effect = lower value 1 | locus YOR270C, strain vph1, stronger effect = lower value 1.03 | locus YOR290C, strain snf2, stronger effect = lower value 0.975 | locus YOR316C, strain cot1, stronger effect = lower value 0.993 | locus YPL051W, strain arl3, stronger effect = lower value 0.993 | locus YPL078C, strain atp4, stronger effect = lower value 0.997 | locus YPL106C, strain sse1, stronger effect = lower value 0.968 | locus YPL240C, strain hsp82, stronger effect = lower value 0.999 | locus YPL256C, strain CLN2, stronger effect = lower value 1.01 | locus YPR119W, strain clb2, stronger effect = lower value 0.999 | locus YPR141C, strain kar3, stronger effect = lower value 0.982 | locus YPR163C, strain tif3, stronger effect = lower value 0.996 | locus YPR167C, strain met16, stronger effect = lower value 0.995 | strain wtn01, stronger effect = lower value 0.967
